Assay results as given in PubChem BioAssay (EPA / NIEHS).
Calls of active or inactive are those of the source. How the source made its calls: active means hit-call score of the fitted dose curve at least 0.9, where 1 is the maximum; inactive means score below 0.9.

Columns and labels:
Conditions in all cases: mRNA level, 48 h; actives raise or lower the signal
[1] = read-out: Peroxisomal acyl-coenzyme A oxidase 1 (ACOX1) gene, ACOX1 (gene 51); assay: LTEA_HepaRG_ACOX1: Life Technologies and Expression Analysis (LTEA) Assay for Peroxisomal acyl-coenzyme A oxidase 1 (ACOX1) gene using HepaRG (AID 2283467)
Procedure, shortened: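 HepaRG, 48 h chemical exposure, 8-pt half-log series from 100 uM top, 0.5% DMSO vehicle, duplicates. Readout: ACOX1 mRNA by Fluidigm qRT-PCR, housekeeping-normalized; bidirectional fit vs DMSO baseline.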

[2] = read-out: Alkaline Phosphatase, Placental (ALPP) gene, ALPP (gene 250); assay: LTEA_HepaRG_ALPP: Life Technologies and Expression Analysis (LTEA) Assay for Alkaline Phosphatase, Placental (ALPP) gene using HepaRG (AID 2283468)
Procedure, shortened: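 HepaRG cells plated 48 h, then exposed in duplicate for 48 h in serum-free induction medium to 8-point half-log series from 100 uM in 0.5% DMSO. ALPP mRNA by TaqMan qRT-PCR, normalized to ACTB/GAPDH/POLR2A; bidirectional fit versus DMSO.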

[3] = read-out: Bcl-2 (BAD) gene, BAD (gene 572); assay: LTEA_HepaRG_BAD: Life Technologies and Expression Analysis (LTEA) Assay for Bcl-2 (BAD) gene using HepaRG (AID 2283469)
Procedure, shortened: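 HepaRG, 48 h exposure, 8-pt half-log curve from 100 uM in 0.5% DMSO, duplicates. Readout: TaqMan qRT-PCR for BAD mRNA, housekeeping-normalised (ACTB/GAPDH/POLR2A); gain or loss fitted against DMSO baseline.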

[4] = read-out: Bcl-2 (BAX) gene, BAX (gene 581); assay: LTEA_HepaRG_BAX: Life Technologies and Expression Analysis (LTEA) Assay for Bcl-2 (BAX) gene using HepaRG (AID 2283470)
Procedure, shortened: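 Cells were thawed, plated for 48 h, moved to serum-free induction medium and dosed for 48 h (highest concentration 100 uM, half-log steps, 0.5% DMSO). Total RNA was then analysed for BAX expression by qRT-PCR.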

[5] = read-out: adenosine kinase (ADK) gene, ADK (gene 132); assay: LTEA_HepaRG_ADK: Life Technologies and Expression Analysis (LTEA) Assay for adenosine kinase (ADK) gene using HepaRG (AID 2283471)
Procedure, shortened: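 Read-out is ADK transcript level measured by qRT-PCR and normalised to three housekeeping genes. Cells are human HepaRG, dosed for 48 h at up to 100 uM in 0.5% DMSO. Gain or loss of signal is fitted against DMSO controls.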

[6] = read-out: Alpha-fetoprotein (AFP) gene, AFP (gene 174); assay: LTEA_HepaRG_AFP: Life Technologies and Expression Analysis (LTEA) Assay for Alpha-fetoprotein (AFP) gene using HepaRG (AID 2283472)
Procedure, shortened: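 Chemicals were tested on differentiated HepaRG cells for 48 hours at eight concentrations up to 100 uM, with 0.5% DMSO as vehicle. AFP expression was then quantified by qRT-PCR and analyzed for gain or loss relative to DMSO.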

BCL2L11 (gene 10018) = assay: LTEA_HepaRG_BCL2L11: Life Technologies and Expression Analysis (LTEA) Assay for Bcl-2 (BCL2L11) gene using HepaRG (AID 2283473)
Procedure, shortened: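 Differentiated human HepaRG cells were exposed 48 h in serum-free induction medium to eight half-log concentrations up to 100 uM in 0.5% DMSO, in duplicate. BCL2L11 mRNA was quantified by TaqMan qRT-PCR, normalized to ACTB, GAPDH and POLR2A; induction or repression fitted versus DMSO.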

[7] = read-out: Apolipoprotein A-V (APOA5) gene, APOA5 (gene 116519); assay: LTEA_HepaRG_APOA5: Life Technologies and Expression Analysis (LTEA) Assay for Apolipoprotein A-V (APOA5) gene using HepaRG (AID 2283474)
Procedure, shortened: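 Differentiated HepaRG cells in serum-free induction medium, exposed 48 h in duplicate to eight half-log concentrations topping at 100 uM (0.5% DMSO). APOA5 mRNA by Fluidigm TaqMan qRT-PCR, normalized to ACTB, GAPDH and POLR2A; bidirectional fit versus DMSO.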

[8] = read-out: Apoptosis regulator Bcl-2 (Homo sapiens) (UniProt P10415); assay: LTEA_HepaRG_BCL2: Life Technologies and Expression Analysis (LTEA) Assay for Bcl-2 gene using HepaRG (AID 2283475)
Procedure, shortened: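 Plated human HepaRG cells are exposed to test chemicals for 48 h across eight concentrations from 100 uM downward in half-log steps (0.5% DMSO). BCL2 expression is then measured by qRT-PCR with housekeeping normalisation and fitted bidirectionally against vehicle.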

[9] = read-out: Bcl-2 (BID) gene, BID (gene 637); assay: LTEA_HepaRG_BID: Life Technologies and Expression Analysis (LTEA) Assay for Bcl-2 (BID) gene using HepaRG (AID 2283476)
Procedure, shortened: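 Cells are plated, cultured 48 h, switched to serum-free induction medium, then dosed 48 h (100 uM top, half-log steps, 0.5% DMSO). RNA is isolated and BID expression read by qRT-PCR.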

Caspase-3 (Homo sapiens) = Caspase-3 (Homo sapiens) (UniProt P42574); assay: LTEA_HepaRG_CASP3: Life Technologies and Expression Analysis (LTEA) Assay for cysteine-aspartic acid protease (CASP3) using HepaRG (AID 2283477)
Procedure, shortened: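 Differentiated HepaRG cells, plated 48 h, were treated in duplicate in serum-free induction medium for 48 h with eight half-log concentrations up to 100 uM in 0.5% DMSO. CASP3 mRNA measured by qRT-PCR, normalized to ACTB, GAPDH, POLR2A.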

[10] = read-out: Cytochrome P450 (CYP1A2), CYP1A2 (gene 1544); assay: LTEA_HepaRG_CYP1A2: Life Technologies and Expression Analysis (LTEA) Assay for Cytochrome P450 (CYP1A2) using HepaRG (AID 2283479)
Procedure, shortened: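 Differentiated human HepaRG cells in serum-free induction medium exposed 48 hours in duplicate to 8 half-log concentrations from 100 uM, 0.5% DMSO. CYP1A2 mRNA quantified by qRT-PCR, normalized to ACTB, GAPDH and POLR2A; bidirectional fitting versus DMSO.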

[11] = read-out: cysteine-aspartic acid protease (CASP8), CASP8 (gene 841); assay: LTEA_HepaRG_CASP8: Life Technologies and Expression Analysis (LTEA) Assay for cysteine-aspartic acid protease (CASP8) using HepaRG (AID 2283480)
Procedure, shortened: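 qRT-PCR readout of CASP8 mRNA, normalized to three housekeeping genes, after 48 h chemical exposure of HepaRG cells; 8-point half-log series, top 100 uM, 0.5% DMSO vehicle. Bidirectional curve fitting against DMSO baseline.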

[12] = read-out: Cytochrome P450 2C19 (Homo sapiens) (UniProt P33261); assay: LTEA_HepaRG_CYP2C19: Life Technologies and Expression Analysis (LTEA) Assay for CYP2C19 using HepaRG (AID 2283482)
Procedure, shortened: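 Differentiated HepaRG cells in serum-free induction medium exposed 48 h in duplicate, 8 concentrations from 100 uM by half-log steps in 0.5% DMSO. CYP2C19 mRNA measured by TaqMan qRT-PCR, normalized to ACTB, GAPDH, POLR2A. Bidirectional fit versus DMSO.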

CYP2C8 (gene 1558) = assay: LTEA_HepaRG_CYP2C8: Life Technologies and Expression Analysis (LTEA) Assay for CYP2C8 using HepaRG (AID 2283483)
Procedure, shortened: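 HepaRG (human liver line), 48 h chemical exposure, 8-pt half-log series from 100 uM, 0.5% DMSO vehicle. Readout: CYP2C8 transcript by qRT-PCR, housekeeping-normalized. Bidirectional fit vs DMSO baseline.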

CYP2C9 (gene 1559) = assay: LTEA_HepaRG_CYP2C9: Life Technologies and Expression Analysis (LTEA) Assay for CYP2C9 using HepaRG (AID 2283484)
Procedure, shortened: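 HepaRG, 48 h dosing, 8-pt half-log series, top 100 uM, 0.5% DMSO vehicle. Read-out: CYP2C9 transcript by TaqMan qRT-PCR, housekeeping-normalized (ACTB/GAPDH/POLR2A). Gain or loss fitted vs DMSO baseline.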

CYP2E1 (gene 1571) = assay: LTEA_HepaRG_CYP2E1: Life Technologies and Expression Analysis (LTEA) Assay for CYP2E1 using HepaRG (AID 2283485)
Procedure, shortened: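 Readout is qRT-PCR of CYP2E1 mRNA, normalized to three housekeeping genes and fitted bidirectionally against 0.5% DMSO. HepaRG cells were dosed 48 h at eight concentrations, highest 100 uM with half-log dilutions.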

CYP4A11 (gene 1579) = assay: LTEA_HepaRG_CYP4A11: Life Technologies and Expression Analysis (LTEA) Assay for CYP4A11 using HepaRG (AID 2283486)
Procedure, shortened: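 Differentiated HepaRG cells, 48 h after plating, exposed in duplicate for 48 h to 8 half-log concentrations up to 100 uM in 0.5% DMSO in serum-free induction medium. CYP4A11 mRNA measured by TaqMan qRT-PCR, normalized to ACTB, GAPDH and POLR2A.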

[13] = read-out: Cytochrome P450 (CYP24A1), CYP24A1 (gene 1591); assay: LTEA_HepaRG_CYP24A1: Life Technologies and Expression Analysis (LTEA) Assay for Cytochrome P450 (CYP24A1) using HepaRG (AID 2283478)
Procedure, shortened: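 HepaRG cells plated 48 h, then exposed in duplicate in serum-free induction medium for 48 h to 8-point half-log series from 100 uM in 0.5% DMSO. CYP24A1 mRNA by Fluidigm qRT-PCR, normalized to ACTB, GAPDH, POLR2A; bidirectional fit versus DMSO.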

[14] = read-out: Cytochrome P450 (CYP2B6), CYP2B6 (gene 1555); assay: LTEA_HepaRG_CYP2B6: Life Technologies and Expression Analysis (LTEA) Assay for Cytochrome P450 (CYP2B6) using HepaRG (AID 2283481)
Procedure, shortened: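 Differentiated human HepaRG cells in serum-free induction medium, dosed in duplicate for 48 h over 8 half-log concentrations topping at 100 uM (0.5% DMSO). CYP2B6 mRNA measured by TaqMan qRT-PCR, normalized to ACTB, GAPDH, POLR2A; bidirectional fit versus DMSO.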

Measured: AC50

Cytochrome P450 2C19 (Homo sapiens), sequence (P33261 whole entry, looked up): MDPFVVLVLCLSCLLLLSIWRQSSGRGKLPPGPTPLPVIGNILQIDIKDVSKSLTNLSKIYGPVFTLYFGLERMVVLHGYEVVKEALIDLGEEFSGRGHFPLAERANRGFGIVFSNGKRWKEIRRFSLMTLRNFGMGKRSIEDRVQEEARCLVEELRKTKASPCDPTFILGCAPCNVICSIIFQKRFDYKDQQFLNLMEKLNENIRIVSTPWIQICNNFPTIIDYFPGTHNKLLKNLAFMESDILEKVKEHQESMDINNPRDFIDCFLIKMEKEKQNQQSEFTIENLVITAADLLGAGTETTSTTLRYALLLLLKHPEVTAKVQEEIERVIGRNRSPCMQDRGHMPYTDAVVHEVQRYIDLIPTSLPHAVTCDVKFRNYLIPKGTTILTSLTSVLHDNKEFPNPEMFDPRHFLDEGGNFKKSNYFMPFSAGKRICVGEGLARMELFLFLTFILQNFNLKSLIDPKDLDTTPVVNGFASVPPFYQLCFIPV
Caspase-3 (Homo sapiens), sequence (P42574 whole entry, looked up): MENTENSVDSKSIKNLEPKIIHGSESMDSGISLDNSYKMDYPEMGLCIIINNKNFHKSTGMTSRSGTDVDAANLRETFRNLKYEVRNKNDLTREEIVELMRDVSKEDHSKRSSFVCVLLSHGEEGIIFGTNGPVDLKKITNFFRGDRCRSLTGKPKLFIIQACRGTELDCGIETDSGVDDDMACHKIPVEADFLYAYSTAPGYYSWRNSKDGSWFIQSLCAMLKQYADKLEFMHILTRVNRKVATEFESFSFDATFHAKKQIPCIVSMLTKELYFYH
Apoptosis regulator Bcl-2 (Homo sapiens), sequence (P10415 whole entry, looked up): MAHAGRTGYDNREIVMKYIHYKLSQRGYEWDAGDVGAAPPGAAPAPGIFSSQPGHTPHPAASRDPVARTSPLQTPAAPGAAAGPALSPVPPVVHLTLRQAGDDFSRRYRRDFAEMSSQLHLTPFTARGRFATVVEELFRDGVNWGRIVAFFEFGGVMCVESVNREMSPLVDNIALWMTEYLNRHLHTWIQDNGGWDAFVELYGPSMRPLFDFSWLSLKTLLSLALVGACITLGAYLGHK

CNC(=O)[C@H]1O[C@@H](n2cnc3c(NCc4cc(Cl)ccc4OCc4cc(C)no4)ncnc32)[C@H](O)[C@@H]1N
not listed: [13] | [14]
inactive: all other assays above

COc1ccc2c(c1)c(CC(=O)O)c(C)n2C(=O)c1ccc(Cl)cc1
active: CYP2E1 (gene 1571) 21.3 µM
not listed: [9]
inactive: all other assays above

Cc1nc(C)nc(N2C[C@@H](C)N(c3ccnc([C@@H](C)O)n3)[C@@H](C)C2)n1
active: CYP2C9 (gene 1559) 25 µM | CYP4A11 (gene 1579) 9.39 µM
inactive: all other assays above

NS(=O)(=O)c1cc2c(cc1Cl)NCNS2(=O)=O
not listed: [10]
inactive: all other assays above

NCC1(Cc2noc(=O)[nH]2)CCCCC1
not listed: [9]
inactive: all other assays above

Cc1cc(NC(=O)C(=O)O)cc(C)c1Oc1ccc(O)c2c1CCC2
active: [6] 9.92 µM | [10] 0.00228 µM | [14] 0.00316 µM | [12] 0.618 µM | CYP2E1 (gene 1571) 1.2 µM | CYP4A11 (gene 1579) 0.00589 µM
inactive: all other assays above

CCCCCCCCCCC
not listed: Caspase-3 (Homo sapiens) | [13] | [14]
inactive: all other assays above

C=CCc1ccc(O)c(OC)c1
inactive: all assays above

C=CCOC(=O)c1ccccc1C(=O)OCC=C
not listed: [13] | [14]
inactive: all other assays above

Cc1cccc(Nc2cc(Cl)nc(SCC(=O)O)n2)c1C
active: [1] 10.9 µM | [9] 0.276 µM | [14] 65.4 µM | [12] 50 µM | CYP2C8 (gene 1558) 50 µM | CYP2E1 (gene 1571) 22.3 µM | CYP4A11 (gene 1579) 4.63 µM
not listed: [13]
inactive: all other assays above

CCCCc1ccc2c(n1)[C@@H](c1ccc(OC)cc1C[C@H](C)C(=O)O)[C@H](C(=O)O)[C@H]2c1ccc2c(c1)OCO2
inactive: all assays above

COc1cc(C=O)ccc1O
not listed: [14]
inactive: all other assays above

OC[C@@H](O)[C@@H](O)[C@H](O)[C@H](O)CO
not listed: [13]
inactive: all other assays above

CN1CCN(Cc2cc(-c3ccc4[nH]c(=O)oc4c3)co2)[C@@H](c2ccc(F)cc2)C1
active: [2] 50 µM | [6] 90.1 µM | [10] 65.7 µM | CYP2C9 (gene 1559) 88 µM | CYP2E1 (gene 1571) 50 µM | CYP4A11 (gene 1579) 78.5 µM
not listed: [13] | [14]
inactive: all other assays above
